# Laboratory results: PubChem BioAssay (EPA / NIEHS)
# Results filed as inconclusive are left out. Active and inactive are the calls of the source. Rule for the calls: active = hit-call score of the fitted dose curve at least 0.9, where 1 is the maximum; inconclusive = response in the unintended direction; inactive = score below 0.9.
# Assays:
# [1] = tested on: guinea pig Muscarinic, Peripheral (Mperiperal) Receptor, Non-selective Binding, gene 100379235; assay: NVS_GPCR_gMPeripheral_NonSelective: NovaScreen (NVS) G Protein-Coupled Receptor Assay for guinea pig Muscarinic, Peripheral (Mperiperal) Receptor, Non-selective Binding (AID 2283250)
# In short: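 Screened in duplicate at 25 uM, hits retested in concentration series to 50 uM max, using bladder membrane radioligand displacement from guinea pig. Filtration and scintillation counting 1 h post-dose, fitted relative to DMSO.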
# [2] = target: guinea pig Opioid, Kappa 1 Receptor (OpiateK), OPRK1 (gene 100135587) (UniProt P41144); assay: NVS_GPCR_gOpiateK: NovaScreen (NVS) G Protein-Coupled Receptor Assay for guinea pig Opioid, Kappa 1 Receptor (OpiateK) (AID 2283252);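 note: active means reduced radioligand binding relative to DMSO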
# In short: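 Radioligand binding to kappa opioid receptor in guinea pig cerebellar membranes, read by filtration and scintillation at 2 h. Compounds first tested in duplicate at 25 uM, then actives in concentration series; signal loss fitted against DMSO.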
# [3] = target: human Adenosine A1 Receptor (AdoRA1), ADORA1 (gene 134) (UniProt P30542); assay: NVS_GPCR_hAdoRA1: NovaScreen (NVS) G Protein-Coupled Receptor Assay for human Adenosine A1 Receptor (AdoRA1) (AID 2283254)
# In short: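 Radioligand competition binding on human cortical membranes, 1 h after compound addition; bound radioactivity read by filtration and scintillation counting. Loss of signal versus DMSO baseline scored as displacement; primary screen duplicate at 25 uM, actives retested in concentration series.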
# [4] = target: human Adrenergic, Alpha 2A Receptor (Adra2A), ADRA2A (gene 150) (UniProt P08913); assay: NVS_GPCR_hAdra2A: NovaScreen (NVS) G Protein-Coupled Receptor Assay for human Adrenergic, Alpha 2A Receptor (Adra2A) (AID 2283257)
# In short: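 Displacement of a specific radioligand from HT29 membrane protein was counted by filter scintillation after 1 h. Compounds were screened in duplicate at 25 uM, and actives were retested in concentration series. Fitting was positive-direction against DMSO.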
# [5] = target: human Adrenergic, Alpha 2c Receptor (Adra2C), ADRA2C (gene 152) (UniProt P18825); assay: NVS_GPCR_hAdra2C: NovaScreen (NVS) G Protein-Coupled Receptor Assay for human Adrenergic, Alpha 2c Receptor (Adra2C) (AID 2283259)
# In short: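 Screened first in duplicate at 25 uM, with actives then run as concentration series. Membranes from Sf9 cells were exposed for 1 h, and displacement of radioligand was counted after filtration, using DMSO as baseline.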
# [6] = tested on: guinea pig Leukotriene B4 Receptor (LTB4), gene 100379538; assay: NVS_GPCR_gLTB4: NovaScreen (NVS) G Protein-Coupled Receptor Assay for guinea pig Leukotriene B4 Receptor (LTB4) (AID 2283247)
# In short: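 Membranes from guinea pig spleen incubated 2 h with radioligand and compound; bound counts measured by filtration and scintillation. Screened first at 25 uM in duplicate, then actives titrated to a 50 uM top concentration relative to DMSO.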
# [7] = target: human Serotonin, 5-Hydroxytryptamine Receptor 2A (5HT2A), HTR2A (gene 3356) (UniProt P28223); assay: NVS_GPCR_h5HT2A: NovaScreen (NVS) G Protein-Coupled Receptor Assay for human Serotonin, 5-Hydroxytryptamine Receptor 2A (5HT2A) (AID 2283249)
# In short: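 Radioligand displacement on human cortex tissue extract, counted by filtration and scintillation 1.5 h post-dosing. Initial single-concentration screen at 25 uM in duplicate, concentration series in follow-up; DMSO as baseline.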
# [8] = target: human Serotonin, 5-Hydroxytryptamine Receptor 7 (5HT7), HTR7 (gene 3363) (UniProt P34969); assay: NVS_GPCR_h5HT7: NovaScreen (NVS) G Protein-Coupled Receptor Assay for human Serotonin, 5-Hydroxytryptamine Receptor 7 (5HT7) (AID 2283255);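 note: hits reduce specific radioligand binding relative to DMSO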
# In short: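 Filter-bound radioactivity counted after 1 h, with loss of specific radioligand binding fitted against DMSO. Membrane protein came from CHO cells expressing human 5HT7. Chemicals were tested first at 25 uM in duplicate, then in concentration series if active.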
# [9] = target: human Serotonin, 5-Hydroxytryptamine Receptor 5A (5HT5A), HTR5A (gene 3361) (UniProt P47898); assay: NVS_GPCR_h5HT5A: NovaScreen (NVS) G Protein-Coupled Receptor Assay for human Serotonin, 5-Hydroxytryptamine Receptor 5A (5HT5A) (AID 2283251)
# In short: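 Membranes from HEK293 cells, radioligand binding read by filtration and scintillation after 1 h. Single-concentration duplicate testing at 25 uM, then concentration-response for actives; positive-direction fitting relative to DMSO.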
# [10] = target: human Adrenergic, Beta 1 Receptor (Adrb1), ADRB1 (gene 153) (UniProt P08588); assay: NVS_GPCR_hAdrb1: NovaScreen (NVS) G Protein-Coupled Receptor Assay for human Adrenergic, Beta 1 Receptor (Adrb1) (AID 2283258)
# In short: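 Membranes/protein extracted from human neuroepithelioma cells, radioligand competition binding read by filtration and scintillation 2 h post-dose. Single 25 uM duplicate screen, then concentration-response follow-up; DMSO as negative control.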
# [11] = target: human Adrenergic, Beta 3 Receptor (Adrb3), ADRB3 (gene 155) (UniProt P13945); assay: NVS_GPCR_hAdrb3: NovaScreen (NVS) G Protein-Coupled Receptor Assay for human Adrenergic, Beta 3 Receptor (Adrb3) (AID 2283262)
# In short: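 A cell-free filter binding assay read by scintillation counting, with displacement of a specific radioligand measured after 1 hour. The receptor source was SK-N-MC extracts (cells pretreated with isoproterenol and 8-bromo-cAMP). Compounds were first tested at 25 uM in duplicate and then in concentration series.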
# [12] = target: human Dopamine Receptor D2 (DRD2), DRD2 (gene 1813) (UniProt P14416); assay: NVS_GPCR_hDRD2s: NovaScreen (NVS) G Protein-Coupled Receptor Assay for human Dopamine Receptor D2 (DRD2) (AID 2283266)
# In short: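 Test compound (25 uM, duplicate in the primary screen; concentration series at follow-up) competed with radioligand for human DRD2 in CHO-derived membrane protein. Filter-based scintillation counting was done 1.5 hours after dosing, with loss of signal analysed against DMSO.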
# [13] = target: guinea pig Leukotriene D4 Receptor (LTD4), CYSLTR1 (gene 100135514) (UniProt Q2NNR5); assay: NVS_GPCR_gLTD4: NovaScreen (NVS) G Protein-Coupled Receptor Assay for guinea pig Leukotriene D4 Receptor (LTD4) (AID 2283248)
# In short: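 Guinea pig lung membrane preparation; bound radioligand measured by filter scintillation after 1 h, loss of signal versus DMSO marking displacement. Compounds tested at 25 uM in duplicate, hits retested to max 50 uM.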
# [14] = target: Beta-2 adrenergic receptor (Homo sapiens) (UniProt P07550); assay: NVS_GPCR_hAdrb2: NovaScreen (NVS) G Protein-Coupled Receptor Assay for human Adrenergic, Beta 2 Receptor (Adrb2) (AID 2283261)
# In short: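 Compounds screened in duplicate at 25 uM, then actives in concentration series. Human beta-2 receptor from CHO material, cell-free; radioligand displacement after 1 h measured by filtration and scintillation against DMSO baseline.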
# [15] = target: human Serotonin, 5-Hydroxytryptamine Receptor 6 (5HT6), HTR6 (gene 3362) (UniProt P50406); assay: NVS_GPCR_h5HT6: NovaScreen (NVS) G Protein-Coupled Receptor Assay for human Serotonin, 5-Hydroxytryptamine Receptor 6 (5HT6) (AID 2283253)
# In short: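 Filter scintillation counting of radioligand displacement from HEK293-expressed 5HT6, 1 hour post-dose, with loss of signal relative to DMSO. Single 25 uM duplicates first, with concentration series for confirmation.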
# [16] = target: Type-1 angiotensin II receptor (Homo sapiens) (UniProt P30556); assay: NVS_GPCR_hAT1: NovaScreen (NVS) G Protein-Coupled Receptor Assay for human Angiotensin II receptor type 1 (AT1) (AID 2283263)
# In short: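 Hits from a 25 uM duplicate screen (threshold e.g. 30% inhibition) were run in concentration-response with 50 uM top concentration. Displacement of specific radioligand from KAN-TS membrane preparations measured after 3 h by filter scintillation, DMSO as baseline.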
# [17] = target: human Dopamine Receptor D4.4 (DRD4.4), DRD4 (gene 1815) (UniProt P21917); assay: NVS_GPCR_hDRD4.4: NovaScreen (NVS) G Protein-Coupled Receptor Assay for human Dopamine Receptor D4.4 (DRD4.4) (AID 2283264)
# In short: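 Filter-binding assay with a tritiated or iodinated ligand, cell-free receptor prepared from CHO, 1 hour. Loss of bound radioactivity versus DMSO; single 25 uM duplicate screen, then concentration-response for actives.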
# [18] = target: human Adenosine A2a Receptor (AdoRA2a), ADORA2A (gene 135) (UniProt P29274); assay: NVS_GPCR_hAdoRA2a: NovaScreen (NVS) G Protein-Coupled Receptor Assay for human Adenosine A2a Receptor (AdoRA2a) (AID 2283256)
# In short: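 HEK293-derived receptor preparation, radioligand displacement, 1.5 h, filtration + scintillation read. Loss of bound signal scored vs DMSO. Single-point 25 uM in duplicate first, then concentration-response for actives.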
# Chain of Beta-2 adrenergic receptor (Homo sapiens) (P07550 whole entry, looked up): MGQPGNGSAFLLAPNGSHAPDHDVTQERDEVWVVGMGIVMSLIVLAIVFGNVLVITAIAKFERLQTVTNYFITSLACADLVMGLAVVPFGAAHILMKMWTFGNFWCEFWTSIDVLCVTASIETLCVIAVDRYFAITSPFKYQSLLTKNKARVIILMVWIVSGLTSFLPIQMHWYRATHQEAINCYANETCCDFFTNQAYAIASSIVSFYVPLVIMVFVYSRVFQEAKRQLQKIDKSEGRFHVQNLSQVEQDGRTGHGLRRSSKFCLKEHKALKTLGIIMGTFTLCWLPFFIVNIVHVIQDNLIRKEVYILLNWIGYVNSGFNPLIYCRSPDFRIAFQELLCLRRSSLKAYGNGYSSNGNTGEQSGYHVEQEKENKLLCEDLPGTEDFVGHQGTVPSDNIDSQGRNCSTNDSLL
# Chain of human Dopamine Receptor D4.4 (DRD4.4), DRD4 (gene 1815) (P21917 whole entry, looked up): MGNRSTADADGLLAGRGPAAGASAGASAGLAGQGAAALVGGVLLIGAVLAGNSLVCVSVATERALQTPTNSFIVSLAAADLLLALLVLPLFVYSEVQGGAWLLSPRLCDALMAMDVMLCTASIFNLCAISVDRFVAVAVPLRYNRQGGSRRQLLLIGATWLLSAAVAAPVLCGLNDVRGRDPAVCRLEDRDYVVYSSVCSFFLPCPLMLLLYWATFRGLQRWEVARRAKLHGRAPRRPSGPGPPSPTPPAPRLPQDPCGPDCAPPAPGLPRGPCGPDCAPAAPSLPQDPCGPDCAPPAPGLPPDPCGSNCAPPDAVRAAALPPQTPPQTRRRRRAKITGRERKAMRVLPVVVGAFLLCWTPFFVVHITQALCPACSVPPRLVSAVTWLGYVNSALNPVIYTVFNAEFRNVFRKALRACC
# Chain of human Adrenergic, Beta 3 Receptor (Adrb3), ADRB3 (gene 155) (P13945 whole entry, looked up): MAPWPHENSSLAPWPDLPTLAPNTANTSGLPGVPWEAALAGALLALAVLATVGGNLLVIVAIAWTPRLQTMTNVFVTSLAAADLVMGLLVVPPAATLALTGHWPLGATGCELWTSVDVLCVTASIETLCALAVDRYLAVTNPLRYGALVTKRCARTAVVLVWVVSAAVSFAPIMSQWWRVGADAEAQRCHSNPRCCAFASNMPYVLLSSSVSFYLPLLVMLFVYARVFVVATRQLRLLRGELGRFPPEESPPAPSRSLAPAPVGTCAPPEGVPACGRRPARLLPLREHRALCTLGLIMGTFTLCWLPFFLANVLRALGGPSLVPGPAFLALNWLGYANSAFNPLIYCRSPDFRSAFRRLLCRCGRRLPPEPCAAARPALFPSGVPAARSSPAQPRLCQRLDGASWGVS
# Chain of human Adrenergic, Alpha 2c Receptor (Adra2C), ADRA2C (gene 152) (P18825 whole entry, looked up): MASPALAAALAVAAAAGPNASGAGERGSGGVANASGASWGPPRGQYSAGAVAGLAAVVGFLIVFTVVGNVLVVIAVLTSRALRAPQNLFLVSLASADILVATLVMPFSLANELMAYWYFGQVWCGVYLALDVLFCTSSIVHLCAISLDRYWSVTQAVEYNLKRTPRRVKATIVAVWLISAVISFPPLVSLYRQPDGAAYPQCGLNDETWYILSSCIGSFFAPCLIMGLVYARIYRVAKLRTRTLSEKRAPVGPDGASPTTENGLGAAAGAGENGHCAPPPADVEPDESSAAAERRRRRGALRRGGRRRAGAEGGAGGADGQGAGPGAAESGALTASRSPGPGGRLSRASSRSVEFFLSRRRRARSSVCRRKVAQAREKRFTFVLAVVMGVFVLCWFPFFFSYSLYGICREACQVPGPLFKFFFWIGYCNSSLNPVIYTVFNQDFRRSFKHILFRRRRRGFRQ
# Chain of guinea pig Opioid, Kappa 1 Receptor (OpiateK), OPRK1 (gene 100135587) (P41144 whole entry, looked up): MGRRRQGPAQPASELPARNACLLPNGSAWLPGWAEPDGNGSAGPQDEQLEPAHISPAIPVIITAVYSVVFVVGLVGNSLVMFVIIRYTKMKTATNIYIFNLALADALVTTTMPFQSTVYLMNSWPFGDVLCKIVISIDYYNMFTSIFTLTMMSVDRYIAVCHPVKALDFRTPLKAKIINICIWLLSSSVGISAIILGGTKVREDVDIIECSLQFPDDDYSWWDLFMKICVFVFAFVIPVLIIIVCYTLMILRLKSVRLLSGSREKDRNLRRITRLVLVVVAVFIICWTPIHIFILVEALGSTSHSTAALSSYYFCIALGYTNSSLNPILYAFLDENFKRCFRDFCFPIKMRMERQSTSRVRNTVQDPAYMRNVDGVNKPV
# Chain of human Serotonin, 5-Hydroxytryptamine Receptor 5A (5HT5A), HTR5A (gene 3361) (P47898 whole entry, looked up): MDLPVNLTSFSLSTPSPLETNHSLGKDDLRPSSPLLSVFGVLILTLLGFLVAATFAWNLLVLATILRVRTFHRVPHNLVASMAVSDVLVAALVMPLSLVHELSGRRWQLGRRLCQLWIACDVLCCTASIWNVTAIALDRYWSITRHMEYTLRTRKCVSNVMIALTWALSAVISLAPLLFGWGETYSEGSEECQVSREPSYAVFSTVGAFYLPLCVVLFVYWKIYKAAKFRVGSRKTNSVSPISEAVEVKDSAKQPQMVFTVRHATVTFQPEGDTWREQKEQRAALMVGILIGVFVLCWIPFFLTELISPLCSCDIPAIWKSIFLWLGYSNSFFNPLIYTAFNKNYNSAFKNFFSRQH
# Chain of human Dopamine Receptor D2 (DRD2), DRD2 (gene 1813) (P14416 whole entry, looked up): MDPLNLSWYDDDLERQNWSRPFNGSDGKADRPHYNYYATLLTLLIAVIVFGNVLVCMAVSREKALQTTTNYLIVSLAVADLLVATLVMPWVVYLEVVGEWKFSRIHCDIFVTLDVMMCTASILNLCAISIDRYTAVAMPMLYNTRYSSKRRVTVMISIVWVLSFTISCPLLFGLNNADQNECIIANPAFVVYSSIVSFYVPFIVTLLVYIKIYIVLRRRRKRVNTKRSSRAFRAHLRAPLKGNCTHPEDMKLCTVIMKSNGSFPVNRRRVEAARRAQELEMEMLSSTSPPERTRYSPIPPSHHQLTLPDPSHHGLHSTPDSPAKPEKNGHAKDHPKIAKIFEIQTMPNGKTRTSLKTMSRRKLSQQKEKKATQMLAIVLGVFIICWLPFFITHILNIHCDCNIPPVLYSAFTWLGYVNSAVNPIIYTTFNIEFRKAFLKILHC
# Chain of human Serotonin, 5-Hydroxytryptamine Receptor 7 (5HT7), HTR7 (gene 3363) (P34969 whole entry, looked up): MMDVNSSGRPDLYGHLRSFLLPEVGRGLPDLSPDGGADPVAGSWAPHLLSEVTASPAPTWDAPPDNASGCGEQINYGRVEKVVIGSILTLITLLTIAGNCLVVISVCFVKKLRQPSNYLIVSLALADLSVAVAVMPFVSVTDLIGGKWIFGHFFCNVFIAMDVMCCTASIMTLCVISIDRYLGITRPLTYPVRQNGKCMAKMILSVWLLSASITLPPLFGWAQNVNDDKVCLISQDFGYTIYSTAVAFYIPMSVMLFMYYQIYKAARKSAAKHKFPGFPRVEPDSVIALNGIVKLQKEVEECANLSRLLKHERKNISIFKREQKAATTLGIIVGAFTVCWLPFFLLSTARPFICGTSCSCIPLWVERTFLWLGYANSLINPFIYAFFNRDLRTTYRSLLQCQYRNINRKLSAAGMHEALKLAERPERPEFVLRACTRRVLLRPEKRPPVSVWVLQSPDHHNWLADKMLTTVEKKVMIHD
# Chain of human Adrenergic, Alpha 2A Receptor (Adra2A), ADRA2A (gene 150) (P08913 whole entry, looked up): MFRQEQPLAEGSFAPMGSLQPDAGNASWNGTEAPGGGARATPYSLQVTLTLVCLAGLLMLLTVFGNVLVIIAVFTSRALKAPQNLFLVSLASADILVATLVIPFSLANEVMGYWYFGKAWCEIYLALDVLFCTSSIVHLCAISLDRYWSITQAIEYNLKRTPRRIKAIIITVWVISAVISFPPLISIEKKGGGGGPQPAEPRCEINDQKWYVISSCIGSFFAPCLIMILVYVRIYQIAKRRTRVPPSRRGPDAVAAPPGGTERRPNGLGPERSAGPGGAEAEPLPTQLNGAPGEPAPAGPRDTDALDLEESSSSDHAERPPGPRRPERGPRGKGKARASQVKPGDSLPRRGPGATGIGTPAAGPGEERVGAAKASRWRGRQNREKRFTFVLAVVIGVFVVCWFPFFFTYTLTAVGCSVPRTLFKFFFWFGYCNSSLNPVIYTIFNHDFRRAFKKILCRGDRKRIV
# Chain of human Adrenergic, Beta 1 Receptor (Adrb1), ADRB1 (gene 153) (P08588 whole entry, looked up): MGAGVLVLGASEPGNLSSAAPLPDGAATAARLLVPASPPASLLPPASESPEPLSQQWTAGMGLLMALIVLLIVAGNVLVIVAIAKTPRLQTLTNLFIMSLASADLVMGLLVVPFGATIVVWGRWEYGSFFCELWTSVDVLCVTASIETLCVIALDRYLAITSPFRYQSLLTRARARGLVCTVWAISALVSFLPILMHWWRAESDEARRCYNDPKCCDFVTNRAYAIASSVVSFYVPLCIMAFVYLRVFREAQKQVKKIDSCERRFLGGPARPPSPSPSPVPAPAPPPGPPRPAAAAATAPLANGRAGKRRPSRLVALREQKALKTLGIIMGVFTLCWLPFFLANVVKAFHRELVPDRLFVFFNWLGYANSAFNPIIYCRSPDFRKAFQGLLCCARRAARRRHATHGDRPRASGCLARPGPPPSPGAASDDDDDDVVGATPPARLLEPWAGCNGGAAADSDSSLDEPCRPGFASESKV
# Chain of human Adenosine A1 Receptor (AdoRA1), ADORA1 (gene 134) (P30542 whole entry, looked up): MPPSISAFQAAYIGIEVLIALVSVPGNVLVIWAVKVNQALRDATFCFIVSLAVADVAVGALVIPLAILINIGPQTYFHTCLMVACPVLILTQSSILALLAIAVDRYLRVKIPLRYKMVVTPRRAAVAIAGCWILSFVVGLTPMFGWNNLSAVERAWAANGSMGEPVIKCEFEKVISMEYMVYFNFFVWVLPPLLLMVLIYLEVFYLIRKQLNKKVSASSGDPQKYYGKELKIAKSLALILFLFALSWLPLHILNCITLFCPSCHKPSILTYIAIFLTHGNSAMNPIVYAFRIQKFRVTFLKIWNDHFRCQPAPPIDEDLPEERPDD
compound,measurement,setting,value
COCCOc1cc2cc(C(=O)NC3CCN(C(C)C)CC3)n(CC(=O)Nc3ccc(Cl)cn3)c2cn1,outcome,[1],inactive
same,outcome,[2],inactive
same,outcome,[3],inactive
same,AC50,[4],9.81 µM (active)
same,AC50,[5],6.54 µM (active)
O=C(O)CCN(C1(C(=O)NO)CCCC1)S(=O)(=O)c1ccc(Oc2ccc(F)cc2)cc1,AC50,[6],0.951 µM (active)
COc1ccc(-n2nc(C(F)F)cc2-c2ccc(S(C)=O)cc2)cc1 (centres undefined),AC50,[3],5.7 µM (active)
O=C(OC[C@H]1O[C@@H](OC(=O)c2cc(O)c(O)c(OC(=O)c3cc(O)c(O)c(O)c3)c2)[C@H](OC(=O)c2cc(O)c(O)c(OC(=O)c3cc(O)c(O)c(O)c3)c2)[C@@H](OC(=O)c2cc(O)c(O)c(OC(=O)c3cc(O)c(O)c(O)c3)c2)[C@@H]1OC(=O)c1cc(O)c(O)c(OC(=O)c2cc(O)c(O)c(O)c2)c1)c1cc(O)c(O)c(OC(=O)c2cc(O)c(O)c(O)c2)c1,outcome,[6],inactive
same,outcome,[5],inactive
CN(C)c1ccc(N=NS(=O)(=O)O)cc1,AC50,[2],8.61 µM (active)
COc1ccc2sc(C(=O)Nc3nnn[nH]3)c(OC(C)C)c2c1,outcome,[6],inactive
CC[C@H]1CC[C@H](NCc2cc3c(cc2OC)[C@H]2C[C@H]2C(=O)N3C)[C@H](c2ccccc2)N1,AC50,[7],9.49 µM (active)
same,AC50,[1],1.05 µM (active)
same,AC50,[2],2.02 µM (active)
same,AC50,[3],13.6 µM (active)
same,AC50,[8],20.4 µM (active)
same,AC50,[4],4.96 µM (active)
CCCCCCc1ccc(O)cc1O,outcome,[9],inactive
same,AC50,[8],25 µM (active)
same,AC50,[10],25 µM (active)
same,AC50,[5],6.31 µM (active)
Cn1c(=O)cc(Oc2ccc(F)cc2F)c2cnc(NCC(C)(C)O)nc21,outcome,[2],inactive
CC/C(=C\C(=N/O)C(N)=O)C(C)[N+](=O)[O-] (centres undefined),outcome,[7],inactive
same,outcome,[11],inactive
CC1(C)C(=O)N(Br)C(=O)N1Br,AC50,[7],25 µM (active)
Cc1c(-c2cccnc2)c2ccccc2n1CCCCC(=O)O,AC50,[2],14.7 µM (active)
On1ccccc1=S,AC50,[2],10.4 µM (active)
CCC(C)(C)C(=O)O[C@H]1C[C@@H](C)C=C2C=C[C@H](C)[C@H](CC[C@@H]3C[C@@H](O)CC(=O)O3)[C@H]21,outcome,[9],inactive
same,AC50,[8],11.8 µM (active)
same,outcome,[12],inactive
CCOc1cccc(-n2cc(C(=O)N3CCN(c4cc(C(=O)O)c5ccccc5c4)CC3)nc2-c2ccc(C)cc2)c1,AC50,[13],19.8 µM (active)
same,AC50,[9],34 µM (active)
same,AC50,[3],14.3 µM (active)
same,AC50,[8],23.8 µM (active)
same,AC50,[5],12.3 µM (active)
same,AC50,[14],6.36 µM (active)
CCc1cc(SCc2sc(-c3ccc(C(F)(F)F)cc3)nc2CN2CCN(c3ccc(OC)cc3)CC2)ccc1OCC(=O)O,outcome,[13],inactive
same,outcome,[7],inactive
same,AC50,[9],2.36 µM (active)
same,AC50,[15],37.3 µM (active)
same,AC50,[8],4.32 µM (active)
same,AC50,[5],2.63 µM (active)
same,outcome,[14],inactive
same,AC50,[16],9.64 µM (active)
same,AC50,[17],6.77 µM (active)
same,AC50,[12],4.08 µM (active)
CC(C)CC(C)(O)C#CC(C)(O)CC(C)C (centres undefined),outcome,[11],inactive
O=C(NS(=O)(=O)/C=C/c1ccccc1)c1ccc(F)cc1Cl,AC50,[6],12.4 µM (active)
COc1cccc(-c2ccc(/C=C\CN3CCCCCC3)cc2Cl)c1,AC50,[7],15.8 µM (active)
same,AC50,[1],11.1 µM (active)
same,AC50,[9],22.6 µM (active)
same,AC50,[8],17.5 µM (active)
same,AC50,[4],8.54 µM (active)
same,AC50,[10],22.6 µM (active)
same,AC50,[5],0.401 µM (active)
same,AC50,[14],26.4 µM (active)
same,outcome,[11],inactive
same,AC50,[17],10.2 µM (active)
same,AC50,[12],8.5 µM (active)
CCN(C(=O)c1cc(C)cc(OC[C@H](C)Nc2ccncc2)c1)C(C)C,outcome,[7],inactive
same,AC50,[4],7.91 µM (active)
CCOC(=O)c1ccc(C2CCC(NC[C@H](O)COc3ccc(O)c(NS(C)(=O)=O)c3)CC2)cc1 (some centres undefined),AC50,[7],23.4 µM (active)
same,AC50,[1],23.4 µM (active)
same,AC50,[15],13 µM (active)
same,outcome,[3],inactive
same,AC50,[8],6.12 µM (active)
same,AC50,[18],12.1 µM (active)
same,AC50,[4],31.1 µM (active)
same,AC50,[10],1.84 µM (active)
same,AC50,[5],7.95 µM (active)
same,AC50,[14],0.24 µM (active)
same,AC50,[11],7.77 µM (active)
same,AC50,[17],11.3 µM (active)
same,AC50,[12],0.0174 µM (active)
